Measured values: PubChem BioAssay (NCATS)
Results filed as inconclusive are left out. Activity calls are given as the source filed them. Calls follow the shape of the dose curve; as a rule, active = well fitted curve in the direction sought with a large enough effect; inconclusive = small, poorly fitted or top-dose-only effect, or another doubt; inactive = no such curve, though single readings can be large; an effect the other way counts as inactive or inconclusive.

Columns and labels:
[1] = Quantitative High-Throughput drug screen in 47 multiple myeloma cell lines against the NCATS MIPE library collection: FR4_PLB cell viability assay (AID 1918924; also: nearly all actives have a fitted effect of over 35% in size)
Outline: (§1)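 Inhibition of cell viability is measured here. Each line was plated at 500 cells per well, treated with MIPE 4.0 drugs, kept 48 hours at 37C, then assayed for ATP content by CellTiter-Glo luminescence.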

[2] = Quantitative High-Throughput drug screen in 47 multiple myeloma cell lines against the NCATS MIPE library collection: ARD_JJKsccE7 cell viability assay (AID 1918929)
Outline: (§2)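 Viability readout: CellTiter-Glo luminescence following 5 min room-temperature incubation with reagent. Prior exposure: 48 h, 37C, humidified 5% CO2, 500 cells per well.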

[3] = Quantitative High-Throughput drug screen in 47 multiple myeloma cell lines against the NCATS MIPE library collection: KHM11_PLB cell viability assay (AID 1918962); also: nearly all actives have a fitted effect of over 35% in size
Outline: as §1

[4] = Quantitative High-Throughput drug screen in 47 multiple myeloma cell lines against the NCATS MIPE library collection: JIM1_ECACC cell viability assay (AID 1918964)
Outline: as §2

[5] = Quantitative High-Throughput drug screen in 47 multiple myeloma cell lines against the NCATS MIPE library collection: INA6_PLB cell viability assay (AID 1918965; also: nearly all actives have a fitted effect of over 55% in size)
Outline: (§3)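 qHTS of the MIPE 4.0 collection: 500 myeloma cells/well, 48 h drug exposure at 37C in 5% CO2, then CellTiter-Glo for 5 min at room temperature before luminescence reading.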

[6] = Quantitative High-Throughput drug screen in 47 multiple myeloma cell lines against the NCATS MIPE library collection: KMS20_JCRB cell viability assay (AID 1918973); also: nearly all actives have a fitted effect of over 45% in size
Outline: as §2

[7] = Quantitative High-Throughput drug screen in 47 multiple myeloma cell lines against the NCATS MIPE library collection: Karpas620_DSMZ cell viability assay (AID 1918959); also: nearly all actives have a fitted effect of over 30% in size
Outline: as §1

[8] = Quantitative High-Throughput drug screen in 47 multiple myeloma cell lines against the NCATS MIPE library collection: KMM1_JCRB cell viability assay (AID 1918960); also: nearly all actives have a fitted effect of over 30% in size
Outline: (§4)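 Myeloma cells at 500 per well in 1536-well format treated with MIPE 4.0 library by pin transfer for 48 h at 37C, 5% CO2. Viability from ATP luminescence (CellTiter-Glo), normalized to DMSO (100%) and media-only (0%) wells.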

[9] = Quantitative High-Throughput drug screen in 47 multiple myeloma cell lines against the NCATS MIPE library collection: Karpas417_ECACC cell viability assay (AID 1918961); details: Karpas417 myeloma viability, CellTiter-Glo ATP luminescence, 48 h; viability (% of DMSO): at 45.8 µM (top of the series)
Outline: as §3

[10] = Quantitative High-Throughput drug screen in 47 multiple myeloma cell lines against the NCATS MIPE library collection: KMS27_JCRB cell viability assay (AID 1918970); also: nearly all actives have a fitted effect of over 30% in size
Outline: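 ATP-based viability (CellTiter-Glo luminescence) is measured in cells treated 48 h with approved and investigational drugs at 37 °C. Controls are DMSO-only wells for full viability and media-only wells for none.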

[11] = Quantitative High-Throughput drug screen in 47 multiple myeloma cell lines against the NCATS MIPE library collection: KMS12PE_JCRB cell viability assay (AID 1918972); also: nearly all actives have a fitted effect of over 30% in size
Outline: as §3

[12] = Quantitative High-Throughput drug screen in 47 multiple myeloma cell lines against the NCATS MIPE library collection: H1112_PLB cell viability assay (AID 1918967; also: nearly all actives have a fitted effect of over 30% in size)
Outline: as §2

[13] = Quantitative High-Throughput drug screen in 47 multiple myeloma cell lines against the NCATS MIPE library collection: KMS12BM_JCRB cell viability assay (AID 1918971); also: nearly all actives have a fitted effect of over 35% in size
Outline: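 Approved and investigational drugs from MIPE 4.0 were added by pin tool to 500 cells per well. After 48 hours at 37C, ATP-based CellTiter-Glo luminescence indicated remaining viability.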

[14] = Quantitative High-Throughput drug screen in 47 multiple myeloma cell lines against the NCATS MIPE library collection: Delta47_JCRB cell viability assay (AID 1918925; also: nearly all actives have a fitted effect of over 45% in size)
Outline: as §2

[15] = Quantitative High-Throughput drug screen in 47 multiple myeloma cell lines against the NCATS MIPE library collection: EJM_DSMZ cell viability assay (AID 1918926; also: nearly all actives have a fitted effect of over 30% in size)
Outline: as §2

[16] = Quantitative High-Throughput drug screen in 47 multiple myeloma cell lines against the NCATS MIPE library collection: AMO1_DSMZ cell viability assay (AID 1918927; also: nearly all actives have a fitted effect of over 30% in size)
Outline: as §2

[17] = Quantitative High-Throughput drug screen in 47 multiple myeloma cell lines against the NCATS MIPE library collection: JIM3_ECACC cell viability assay (AID 1918963; also: nearly all actives have a fitted effect of over 35% in size)
Outline: as §1

[18] = Quantitative High-Throughput drug screen in 47 multiple myeloma cell lines against the NCATS MIPE library collection: Karpas25_ECACC cell viability assay (AID 1918968; also: nearly all actives have a fitted effect of over 35% in size)
Outline: as §2

[19] = Quantitative High-Throughput drug screen in 47 multiple myeloma cell lines against the NCATS MIPE library collection: ARP1_JJKsccF8 cell viability assay (AID 1918928; also: nearly all actives have a fitted effect of over 40% in size)
Outline: as §4

[20] = Quantitative High-Throughput drug screen in 47 multiple myeloma cell lines against the NCATS MIPE library collection: JJN3_DSMZ cell viability assay (AID 1918966; also: nearly all actives have a fitted effect of over 50% in size)
Outline: as §2

Measured: Potency
Potency is read from the fitted curve at half-maximal effect.

O=C1NC(=O)C(=Cc2ccc3c(c2)OC(F)(F)O3)S1
active: [2] 16.6 µM | [3] 13.2 µM | [5] 26.4 µM | [6] 13.2 µM
inactive: [1] | [4]

O=C1NC(=O)C(=Cc2ccc(-c3ccc(F)cc3)o2)S1
inactive: [1] | [7] | [3] | [5] | [10]
active: [8] 5.9 µM | [9] 1.66 µM | [11] 4.18 µM

O=C(O)[C@H]1O[C@H](Oc2cc3oc(-c4ccccc4)cc(=O)c3c(O)c2O)[C@H](O)[C@@H](O)[C@H]1O
inactive: [2] | [5] | [12] | [11]
active: [1] 26.4 µM | [3] 20.9 µM | [13] 16.6 µM

Nc1ncnc2c1ncn2[C@@H]1O[C@H](CO)C[C@@H]1O
active: [13] 20.9 µM
not listed: [1] | [2] | [3] | [4] | [19] | [20]
inactive: all other assays above

COc1cccc(-c2cc(=O)c3ccccc3o2)c1N
inactive: [15] | [7] | [8] | [10]
active: [14] 2.64 µM | [16] 16.6 µM | [3] 5.26 µM | [17] 3.72 µM | [5] 2.35 µM | [18] 1.66 µM | [6] 7.43 µM

CC(C)C(=O)Oc1ccc(CO)cc1[C@H](CCN(C(C)C)C(C)C)c1ccccc1
active: [13] 14.8 µM
not listed: [1] | [3] | [5] | [6] | [12] | [14] | [20]
inactive: all other assays above

O=C(O)c1ccc(-c2cc3cccnc3c(-c3ccc4nonc4c3)n2)cc1
active: [14] 23.5 µM | [15] 18.7 µM | [3] 20.9 µM | [5] 20.9 µM | [18] 23.5 µM | [13] 20.9 µM | [11] 20.9 µM | [6] 11.8 µM

CC(C)C(=O)Nc1ncc(-c2cc(C(F)F)nn2-c2c(Cl)cccc2Cl)s1
active: [14] 26.4 µM | [16] 8.33 µM | [2] 20.9 µM | [8] 16.6 µM | [17] 23.5 µM | [4] 10.5 µM | [5] 23.5 µM | [18] 20.9 µM | [10] 14.8 µM | [13] 26.4 µM | [11] 16.6 µM

COc1cc(O)c2c(c1)C(=O)c1cc(C)cc(O)c1C2=O
not listed: [1] | [2] | [4] | [5] | [16] | [19] | [20]
inactive: all other assays above

CCC(CC)[C@H](NC(C)=O)[C@@H]1[C@H](O)[C@@H](C(=O)O)C[C@@H]1N=C(N)N
inactive: [14] | [15] | [19] | [2] | [3] | [17] | [5] | [20] | [12] | [18] | [10]

CC1CCC(C(=O)N(c2cc(C#CC(C)(C)C)sc2C(=O)O)C2CCC(O)CC2)CC1 (configuration not stated)
active: [14] 23.5 µM | [5] 26.4 µM | [20] 18.7 µM
inactive: [16] | [2] | [7] | [8] | [4] | [10] | [11]

Cc1cc(OCCCc2c(C(=O)O)n(Cc3cccnc3)c3c(-c4c(COc5ccc(N6CCN([S+](C)(=O)[O-])CC6)cc5)nn(C)c4C)cccc23)cc(C)c1Cl
inactive: [16] | [7] | [10]
active: [14] 18.7 µM | [8] 9.35 µM | [5] 18.7 µM | [20] 26.4 µM | [18] 20.9 µM | [13] 26.4 µM | [11] 6.62 µM

CC(=O)O[C@]1(C(C)=O)CC[C@@H]2[C@@H]3C[C@H](C)C4=CC(=O)CC[C@]4(C)[C@H]3CC[C@@]21C
active: [14] 18.7 µM | [15] 20.9 µM | [19] 26.4 µM | [8] 4.69 µM | [5] 18.7 µM | [20] 20.9 µM | [13] 16.6 µM
inactive: [7] | [3] | [17] | [4] | [10] | [11]

CNC(=O)c1ccccc1Sc1ccc2c(C=Cc3ccccn3)n[nH]c2c1
active: [14] 3.72 µM | [15] 23.5 µM | [16] 2.64 µM | [7] 0.264 µM | [8] 3.32 µM | [5] 18.7 µM | [12] 0.296 µM | [18] 16.6 µM | [13] 16.6 µM | [11] 1.66 µM

CC(=O)Oc1cc2c(s1)CCN(C(C(=O)C1CC1)c1ccccc1F)C2 (configuration not stated)
active: [14] 3.32 µM | [16] 1.87 µM | [19] 1.32 µM | [7] 1.18 µM | [5] 4.69 µM | [12] 2.96 µM | [18] 1.87 µM
